According to PubChem BioAssay (NCATS):
Records with an inconclusive call do not appear. A call without a number means that no potency is given here. The source made the active and inactive calls. Unless noted, calls follow the shape of the dose curve; as a rule, active = well fitted curve in the direction sought with a large enough effect; inconclusive = small, poorly fitted or top-dose-only effect, or another doubt; inactive = no such curve, though single readings can be large; an effect the other way counts as inactive or inconclusive.

Tests used:
[1] = Primary qHTS for Huh7 cytotoxicity: counterscreen for inhibitors of MERS-S pseudotyped particle cell entry (AID 1479147; calls by dose curve); details: cell viability read-out; series mostly up to 57.1 µM
[2] = Primary qHTS for inhibitors of MERS-S pseudo-typed particle cell entry (AID 1479149; calls by dose curve; also: nearly all actives have a fitted effect of over 60% in size); details: MERS-S pseudotyped particle entry, luciferase; series mostly up to 57.1 µM
[3] = Primary qHTS for Vero E6 cytotoxicity: counterscreen for inhibitors of SARS-S pseudo-typed particle cell entry (AID 1479150; calls by dose curve); details: cell viability; series mostly up to 57.1 µM
[4] = Redox Reaction Profiling qHTS: Assay Interference Panel against the NCATS CANVASS Library (AID 1347401); details: resazurin-DTT redox cycling, fluorescence, 15 min; series mostly up to 57.1 µM
Outline: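 Compounds in 11-point series incubated with 5 uM resazurin and 200 uM DTT in 50 mM HEPES pH 7.3, 50 mM NaCl. Resorufin fluorescence (Ex 525/Em 598) read before and after 15 min in the dark.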

[5] = qHTS for inhibitors of Rabies Virus screened against the NCATS CANVASS Library (AID 1347402; calls by dose curve); details: Rabies virus infection cell assay; series mostly up to 45.9 µM
[6] = A2780 Cisplatin Sensitive Ovarian Cancer Cell Toxicity qHTS against the NCATS CANVASS Library (AID 1347353); details: A2780 ovarian cancer viability, ATPLite luminescence, 72 h; series mostly up to 46.1 µM; also: nearly all actives have a fitted effect of over 60% in size
Outline: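 Seventy-two-hour exposure of cisplatin-sensitive A2780 ovarian cells to an 11-concentration qHTS series; cytotoxicity is inferred from loss of ATPLite luminescence. Bortezomib titration served as positive control.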

[7] = HEK-293 Cancer Cell Toxicity qHTS against the NCATS CANVASS Library (AID 1347355); details: HEK-293 viability, CellTiter-Glo luminescence, 72 h; series mostly up to 46.1 µM; also: nearly all actives have a fitted effect of over 65% in size
Outline: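 qHTS cytotoxicity: compounds tested in 11 concentrations on 1000 seeded cells per well over 72 h; bortezomib served as control; signal from CellTiter-Glo luminescence.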

[8] = qHTS for ATAD5 Antagonist screened against the NCATS CANVASS Library (AID 1347370); details: HEK293T-ATAD5-luc, 5-FUrd stimulated, luminescence, 16 h; series mostly up to 46.1 µM;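 also: HEK293T cells carrying an ATAD5 luciferase reporter co-treated with 10 µM 5-fluorouridine; nearly all actives have a fitted effect of over 65% in size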
Outline: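 HEK293T cells with a stably integrated ATAD5-controlled luciferase reporter were exposed to compounds (11-pt) alongside 10 uM 5-fluorouridine as ATAD5 stabilizer for 16hr at 37C. Viability was read by CellTiter-Fluor fluorescence, then ATAD5 by luminescence.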

[9] = qHTS for inhibitors of ER calcium dysfunction: SERCaMP assay screened against the NCATS CANVASS Library (AID 1347393); details: SH-SY5Y GLuc-SERCaMP secretion, thapsigargin, luminescence; series mostly up to 76.6 µM;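 also: lower secreted reporter signal means inhibitor of ER calcium depletion; nearly all actives have a fitted effect of over 40% in size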
Outline: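 SH-SY5Y GLuc-SERCaMP, 1000 cells/well, 4 h attach; cpd 16 h, 37C/5% CO2; thapsigargin (added as 6x 600 nM) 4 h; coelenterazine; luminescence. Reduced reporter release = ER Ca stabilization.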

Furin (Homo sapiens) = Furin (Homo sapiens) (UniProt P09958); test: Furin counterscreen qHTS for Zika virus inhibitors (AID 1347149); details: furin enzymatic counterscreen, fluorogenic substrate; series mostly up to 57.5 µM;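 also: purified recombinant full-length human furin enzyme at 5 nM; fluorescence gain from furin cutting a BOC-RVRR-AMC peptide substrate over 15 min; top concentration of the series differs between compounds; nearly all actives have a fitted effect of over 70% in size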
Chain of Furin (Homo sapiens) (P09958 whole entry, looked up): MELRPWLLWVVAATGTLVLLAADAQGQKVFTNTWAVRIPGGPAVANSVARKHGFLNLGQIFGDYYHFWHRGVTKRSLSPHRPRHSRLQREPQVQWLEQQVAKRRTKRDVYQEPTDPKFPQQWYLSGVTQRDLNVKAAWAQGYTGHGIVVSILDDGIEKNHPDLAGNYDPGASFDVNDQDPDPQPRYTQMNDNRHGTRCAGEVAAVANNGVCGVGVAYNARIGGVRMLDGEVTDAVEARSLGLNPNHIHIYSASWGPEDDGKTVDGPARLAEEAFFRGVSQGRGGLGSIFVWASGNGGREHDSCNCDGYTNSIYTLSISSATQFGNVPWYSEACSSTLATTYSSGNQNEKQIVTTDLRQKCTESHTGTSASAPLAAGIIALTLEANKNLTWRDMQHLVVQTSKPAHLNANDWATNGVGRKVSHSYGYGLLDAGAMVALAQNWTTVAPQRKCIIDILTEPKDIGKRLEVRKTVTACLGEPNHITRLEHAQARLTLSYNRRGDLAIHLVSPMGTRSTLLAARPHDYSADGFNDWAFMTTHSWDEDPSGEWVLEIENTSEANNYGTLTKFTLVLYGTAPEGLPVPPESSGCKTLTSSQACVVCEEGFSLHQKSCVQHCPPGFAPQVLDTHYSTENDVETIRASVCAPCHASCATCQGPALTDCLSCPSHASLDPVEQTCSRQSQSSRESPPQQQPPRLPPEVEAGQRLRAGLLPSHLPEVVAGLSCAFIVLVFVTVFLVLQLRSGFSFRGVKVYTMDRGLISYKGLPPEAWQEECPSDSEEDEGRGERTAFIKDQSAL
Outline: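 Fluorogenic cleavage of BOC-RVRR-AMC (2 microM final, Km ~15 µM) was monitored (ex 340, em 450 nm) at 37C after 15 min RT preincubation of 5 nM furin with compounds in HEPES pH 7.0 buffer with CaCl2 and Triton X-100. Percent inhibition was fitted to a 4-parameter Hill curve.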

[10] = system: Zika virus NS2B-NS3 protease (linked construct); test: Confirmatory screen NINDS AMC qHTS for Zika virus inhibitors (AID 1347152); details: Purified linked NS2B-NS3, AMC substrate fluorescence; series mostly up to 56.6 µM;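 also: AMC fluorescence gain from cleaved Bz-Nle-KRR-AMC substrate over 15 min; top concentration of the series differs between compounds; nearly all actives have a fitted effect of over 70% in size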
Outline: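 Enzyme (1 nM, linked construct) was preincubated with compound for 15 minutes at room temperature in 10 mM Tris-HCl pH 8.0 with 0.01% Tween 20. Bz-Nle-Lys-Arg-Arg-AMC was then added to 10 microM, and AMC fluorescence was recorded immediately and after 15 minutes.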

[11] = system: Zika virus NS2B-NS3 protease (unlinked complex); test: Confirmatory screen GU AMC qHTS for Zika virus inhibitors (AID 1347153); details: Recombinant NS2B-NS3 protease, AMC substrate fluorescence; series mostly up to 57.1 µM; also: nearly all actives have a fitted effect of over 70% in size
Outline: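 Unlinked enzyme 25 nM, Tris pH 8.0/0.01% Tween 20; cpd 15 min RT, dark; + AMC substrate 10 µM (Km 18.3 µM); 340/450 nm read at t0 and 15 min; % inhibition → 4-param fit.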

[12] = Confirmatory screen GU Rhodamine qHTS for Zika virus inhibitors qHTS (AID 1347157); details: purified enzyme assay, Rhodamine110 substrate fluorescence, 15 min; series mostly up to 114 µM; also: potency is read from the fitted curve at half-maximal effect; nearly all actives have a fitted effect of over 70% in size
Outline: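 Buffer 10 mM Tris-HCl pH 8.0, 0.01% Tween 20. Unlinked protease 25 nM; compound preincubation 15 min, RT, protected from light. Substrate Rhod110, 1.5 microM; ~15% conversion in 15 min.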

[13] = Confirmatory screen NINDS Rhodamine qHTS for Zika virus inhibitors (AID 1347161); details: purified enzyme assay, Rhodamine110 substrate fluorescence, 15 min; series mostly up to 114 µM; also: potency is read from the fitted curve at half-maximal effect; nearly all actives have a fitted effect of over 60% in size
Outline: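 Purified linked NS2B-NS3 protease (NS2B hydrophilic domain joined to NS3 protease by flexible linker), 25 nM in 10 mM Tris-HCl pH 8.0, 0.01% Tween 20. Compounds titrated, 15 min preincubation at room temperature; 1.5 microM Rhodamine110 substrate, FITC fluorescence change over 15 min.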

[14] = Vero cells viability qHTS for Zika virus inhibitors (AID 1347167); details: cytotoxicity counter-screen (Zika); series mostly up to 45.9 µM
Outline: (§1)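 Cells seeded at 2.5 x 10^5 cells/mL in DMEM with 4% FBS and attached overnight at 37 degrees C, then exposed to compound for 24 to 48 hours. Viability read as ATP content by CellTiter Glo luminescence.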

[15] = HepG2 cells viability qHTS for Zika virus inhibitors (AID 1347168); details: Zika counter-screen; series mostly up to 45.9 µM
Outline: as §1

[16] = target: N-terminal Xaa-Pro-Lys N-methyltransferase 1 (Homo sapiens) (UniProt Q9BV86); test: Confirmatory qHTS for Inhibitors of N-terminal methyltransferase 1 (NTMT1): MTaseGlo Assay (AID 1645874); details: NTMT1 enzyme, MTase-Glo SAH luminescence; also: potency is read from the fitted curve at half-maximal effect; nearly all actives have a fitted effect of over 65% in size
Chain of N-terminal Xaa-Pro-Lys N-methyltransferase 1 (Homo sapiens) (Q9BV86 whole entry, looked up): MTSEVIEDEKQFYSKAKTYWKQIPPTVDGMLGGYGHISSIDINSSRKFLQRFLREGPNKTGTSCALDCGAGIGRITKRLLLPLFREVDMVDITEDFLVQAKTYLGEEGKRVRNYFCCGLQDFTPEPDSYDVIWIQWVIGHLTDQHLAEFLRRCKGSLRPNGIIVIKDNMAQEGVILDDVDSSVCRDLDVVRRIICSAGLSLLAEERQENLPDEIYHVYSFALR
Outline: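 Compounds are incubated with 125 nM NTMT1 and 100 uM SAM for 15 min before the SPKRIA peptide (1 uM) starts a 30 min room-temperature methylation. SAH is measured by coupled luciferase luminescence and curves fitted to a Hill equation.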

[17] = qHTS assay to identify inhibitors of the type 1 interferon - major histocompatibility complex class I in skeletal muscle: Counter screen cell viability and HiBit confirmation (AID 1347412); details: iHSKM muscle cells + IFN-b, HiBiT or CellTiter-Glo, 24 h; Potency: HiBiT; Viability, at 45.9 µM (top of the series); also: nearly all actives have a fitted effect of over 60% in size
Outline: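 Luminescence read-out: Nano-Glo HiBiT lytic signal from C-terminally HiBiT-tagged HLA-B in CRISPR-edited human myoblasts, plus CellTiter Glo ATP as viability counter screen. IFN-beta 4.0 ng/ml; 24 hrs treatment at 37 C, 5% CO2.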

[18] = target: Estrogen receptor (Homo sapiens) (UniProt P03372); test: qHTS assay for small molecule agonists of estrogen receptor alpha signaling (AID 588514; calls by dose curve); details: ER-alpha-UAS-bla HEK293, beta-lactamase ratio, 18 h; series mostly up to 76.8 µM
Chain of Estrogen receptor (Homo sapiens) (P03372 whole entry, looked up): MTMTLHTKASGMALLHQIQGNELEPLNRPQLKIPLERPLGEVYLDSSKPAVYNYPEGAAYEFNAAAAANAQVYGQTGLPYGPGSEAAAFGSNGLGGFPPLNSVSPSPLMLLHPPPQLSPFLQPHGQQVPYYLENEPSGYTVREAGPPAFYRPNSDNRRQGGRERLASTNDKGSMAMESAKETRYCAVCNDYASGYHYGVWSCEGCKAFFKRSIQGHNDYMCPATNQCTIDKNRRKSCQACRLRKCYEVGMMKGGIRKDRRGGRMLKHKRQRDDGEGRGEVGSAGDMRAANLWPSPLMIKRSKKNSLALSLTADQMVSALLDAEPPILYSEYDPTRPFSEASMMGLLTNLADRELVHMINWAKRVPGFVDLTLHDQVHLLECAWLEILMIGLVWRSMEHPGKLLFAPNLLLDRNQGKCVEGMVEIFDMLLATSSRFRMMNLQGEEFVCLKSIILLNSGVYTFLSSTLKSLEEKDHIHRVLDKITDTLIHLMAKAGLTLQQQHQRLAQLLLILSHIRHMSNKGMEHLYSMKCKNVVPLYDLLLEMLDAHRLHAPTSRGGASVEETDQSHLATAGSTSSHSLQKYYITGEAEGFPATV
Outline: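 Reporter-gene assay. […] controls beta-lactamase in HEK 293 GripTite cells; after 18 hrs with compound, CCF4 substrate is added for 2 hrs and fluorescence is read.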

[19] = target: Glucocorticoid receptor (Homo sapiens) (UniProt P04150); test: qHTS assay for small molecule antagonists of glucocorticoid receptor signaling (AID 588533; active = well fitted inhibition curve with a large enough effect in the signal ratio, with a control signal flat, not every such curve was filed as active; the % refers to the signal ratio;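 also: cells stimulated with 2 nM dexamethasone as agonist; potency is read from the fitted curve at half-maximal effect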); details: HeLa MMTV-bla, GRE beta-lactamase ratio, antagonist mode, 18 h; series mostly up to 76.8 µM
Chain of Glucocorticoid receptor (Homo sapiens) (P04150 whole entry, looked up): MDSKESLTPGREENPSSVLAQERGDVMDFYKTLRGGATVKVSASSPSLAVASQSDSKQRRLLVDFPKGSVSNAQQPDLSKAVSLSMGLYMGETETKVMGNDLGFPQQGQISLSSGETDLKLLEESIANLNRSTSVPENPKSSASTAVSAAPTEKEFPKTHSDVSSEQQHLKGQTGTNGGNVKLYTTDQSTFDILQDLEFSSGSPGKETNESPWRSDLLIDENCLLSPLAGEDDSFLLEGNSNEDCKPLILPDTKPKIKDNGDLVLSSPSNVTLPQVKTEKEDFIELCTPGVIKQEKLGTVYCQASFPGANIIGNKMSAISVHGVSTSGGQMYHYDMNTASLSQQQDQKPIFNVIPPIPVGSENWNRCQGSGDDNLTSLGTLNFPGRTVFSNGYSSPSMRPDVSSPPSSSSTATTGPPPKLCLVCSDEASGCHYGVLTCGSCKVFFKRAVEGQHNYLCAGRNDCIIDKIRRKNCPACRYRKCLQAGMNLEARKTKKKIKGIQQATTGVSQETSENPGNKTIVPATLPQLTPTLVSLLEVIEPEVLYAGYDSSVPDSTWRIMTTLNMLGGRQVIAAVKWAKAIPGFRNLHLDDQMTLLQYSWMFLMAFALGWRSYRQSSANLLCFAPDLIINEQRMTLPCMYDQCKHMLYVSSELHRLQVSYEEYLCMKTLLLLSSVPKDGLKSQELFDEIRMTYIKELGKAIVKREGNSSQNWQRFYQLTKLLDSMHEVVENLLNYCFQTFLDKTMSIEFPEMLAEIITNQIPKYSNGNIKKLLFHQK
Outline: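 Antagonist-mode qHTS: compound titrations added to GRE-bla HeLa cells, then dexamethasone 2 nM final; 18 h, 37 C. CCF4 FRET fluorescence normalized to dexamethasone and DMSO; IC50 from Hill fit.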

## CN1CCC2=C(C1)c1ccccc1Cc1ccccc12
[1]
  outcome: inactive
[2]
  Potency: inactive
[3]
  outcome: inactive

## CN1C(=O)[C@]23CC4C(C)(C)[C@@]5(C[C@@]41CN2CC[C@@]3(C)O)C(=O)Nc1c5ccc2c1OC=CC(C)(C)O2 (some centres not stated)
[4]
  Potency: inactive
[5]
  outcome: inactive

## C/C=C1/CN2CC[C@]34C(=Nc5ccccc53)[C@@H]2C[C@@H]1[C@H]4C(=O)OC
[6]
  Potency: inactive
[7]
  Potency: inactive
[8]
  Potency: inactive
[9]
  Potency: inactive
[4]
  Potency: inactive
[5]
  outcome: inactive

## CC/C=C/C=C/C1(C)OC(OC)=C(C(=O)C2C(C)C(=O)c3cc(OC)c(O)c(O)c3C2(C)O)C1=O (configuration not stated)
Furin (Homo sapiens)
  Potency: inactive
[10]
  Potency: inactive
[11]
  Potency: inactive
[12]
  Potency: 9.61 µM (active)
[13]
  Potency: 6.81 µM (active)
[14]
  Potency: inactive
[15]
  Potency: inactive

## C[C@H]1CCC[C@H](O)CCC/C=C/c2cc(O)cc(O)c2C(=O)O1
[16]
  Potency: 1 µM (active)

## C[C@H](Nc1ncnc2nc[nH]c12)c1nc2ccc(F)cc2c(=O)n1-c1ccccc1
[17]
  Potency: inactive

## C[C@@H]1Cc2c(Cl)cc(C(=O)N[C@@H](Cc3ccccc3)C(=O)O)c(O)c2C(=O)O1
[18]
  Potency: 44.7 µM (active)
[19]
  Potency: 0.891 µM (active)
